Test results from PubChem BioAssay AID493210 (National Center for Advancing Translational Sciences (NCATS), 2011).
This is one part of the list. Active and inactive are the calls of the source. Calls follow the shape of the full dose curve.

These compounds were tested against Aldehyde dehydrogenase 1A1 (Homo sapiens) (UniProt P00352) (assay: Inhibitors of Aldehyde Dehydrogenase 1 (ALDH1A1): Followup Confirmation and Counterscreen). Details: purified ALDH1A1, NADH fluorescence, propionaldehyde/NAD+.
Chain of Aldehyde dehydrogenase 1A1 (Homo sapiens) (P00352 whole entry, looked up): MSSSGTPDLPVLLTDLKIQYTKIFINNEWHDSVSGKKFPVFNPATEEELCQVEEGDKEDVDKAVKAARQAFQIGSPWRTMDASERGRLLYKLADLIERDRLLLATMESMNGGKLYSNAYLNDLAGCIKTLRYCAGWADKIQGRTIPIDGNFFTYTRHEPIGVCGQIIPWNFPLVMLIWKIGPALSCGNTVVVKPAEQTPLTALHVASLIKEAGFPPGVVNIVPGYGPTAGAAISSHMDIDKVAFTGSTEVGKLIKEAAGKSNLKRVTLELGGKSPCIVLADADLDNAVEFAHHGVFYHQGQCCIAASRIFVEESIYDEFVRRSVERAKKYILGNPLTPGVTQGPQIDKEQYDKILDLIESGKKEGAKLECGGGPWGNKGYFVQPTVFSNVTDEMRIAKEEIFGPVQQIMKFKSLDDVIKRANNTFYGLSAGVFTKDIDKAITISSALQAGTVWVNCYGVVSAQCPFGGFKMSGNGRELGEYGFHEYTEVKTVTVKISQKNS
Source text: Aldehyde dehydrogenase 1 (ALDH1A1) catalyzes the NAD+ dependent oxidation of a variety of endogenous and exogenous aldehydes to the corresponding carboxylic acids. The enzyme is the critical step in the metabolic activation of retinoic acid, which plays essential roles as nuclear receptor ligand. […] See [1] through for more information on ALDH1A1. Inhibition of ALDH1A1 activity was screened by utilizing propionaldehyde as an electron donor and NAD+ as an electron acceptor/cofactor. An increase in the fluorescence intensity due to conversion of NAD+ to NADH was used to measure the enzyme activity. See [5] for screening methodology used. References: [1] Manzer R, Qamar L, Estey T, Pappa A, Petersen DR, Vasiliou V. Molecular cloning and baculovirus expression of the rabbit corneal aldehyde dehydrogenase (ALDH1A1) cDNA. DNA Cell Biol. 2003 May;22(5):329-38. Collard F, Vertommen D, Fortpied J, Duester G, Van Schaftingen E. Identification of 3-deoxyglucosone dehydrogenase as aldehyde dehydrogenase 1A1 (retinaldehyde dehydrogenase 1). Biochimie. 2007 Mar;89(3):369-73. Ziouzenkova O, Orasanu G, Sharlach M, Akiyama TE, Berger JP, Viereck J, Hamilton JA, Tang G, Dolnikowski GG, Vogel S, Duester G, Plutzky J. Retinaldehyde represses adipogenesis and diet-induced obesity. Nat Med. 2007 Jun;13(6):695-702. Molotkov A, Duester G. Genetic evidence that retinaldehyde dehydrogenase Raldh1 (Aldh1a1) functions downstream of alcohol dehydrogenase Adh1 in metabolism of retinol to retinoic acid. J Biol Chem. 2003 Sep 19;278(38):36085-90. […] Quantitative high-throughput screening: a titration-based approach that efficiently identifies biological activities in large chemical libraries. […]
Buffer: 100 mM Hepes pH 7.5, 0.01% Tween 20. […] The plates were immediately transferred to and read twice on ViewLux High-throughput CCD imager (Perkin-Elmer) 20 minutes apart using 360 nm excitation and 450 nm emission fluorescence protocol. The fluorescence intensity difference between the second and the first time points was used to compute reaction progress.
For O=C(CN(Cc1ccccc1)C(=O)c1ccc2c(c1)OCCO2)NCc1ccc2c(c1)OCO2, the Potency was 398 nM (active). CC1CCCN(C(=O)c2ccc3c(c2)C(=O)N(CCC2=CCCCC2)C3=O)C1 (stereo not drawn) was tested, and the Potency was 1260 nM (active). With Cc1cccc2c1N(CC(=O)OC(C)C)C(=O)C2=O the Potency was 22.4 nM (active).
